Our source for the growth values is PubChem BioAssay (NCI).

About 83,000 compounds went through this panel and 20% of them were active in at least one assay; those are over-represented in the sample as a whole.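 Plates (96-well) were seeded with cells, treated with compound at one concentration, and incubated for 48 hours before percent growth was determined.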 Activity calls are given as the source filed them.

This experiment has as its system MOLT-4 leukemia. Nature of the experiment: NCI-60 one-dose screen, 48 h (100 = growth as untreated, 0 = no growth, -100 = all killed). The conditions noted are these: 10 µM unless noted. The method, then: Growth inhibition of the MOLT-4 human tumor cell line is measured as a screen for anti-cancer activity. Cells are grown in 96 well plates and exposed to the test compound for 48 hours. Compounds are tested at a single concentration, which is 10^-5 M for most compounds. The reported endpoint is percent growth (GI% or GIPRCNT), where numbers from 0 - 100% represent growth inhibition, and numbers from -100% - 0 represent cell death. For example, a value of 40 represents 60% growth inhibition. A value of 0 means no net growth occurred over the course of the experiment. A value of -40 indicates 40% of cells at the beginning of the experiment died by the end of the experiment. A value of -100 means all cells are dead at the end of the experiment.
NCI-60 Human Tumor Cell Lines Screen was performed using the standard one-dose NCI protocol, which is described in more detail at https://dtp.cancer.gov/discovery_development/nci-60/default.htm.
Compounds with GIPRCNT values below 10 were considered active. Activity score was based on GIPRCNT using the following formula: […]
Score is 0 for GIPRCNT values of 100 or above, 50 for GIPRCNT values of 0, and 100 for GIPRCNT values of -100.
Take `CCCn1cnc2c1c(=O)n(CCCCC(C)=O)c(=O)n2C`: the growth was 92% (inactive). Turning to `C=CC1=C(C(=O)O)N2C(=O)[C@@H](NC(=O)/C(=N\O)c3csc(N)n3)[C@H]2SC1` (stereo in doubt), the growth was 104% (inactive). Under `CCCCSc1cc(C)nc(N)n1` stands 102% (inactive); under `COc1ccc(C(=O)Nc2nc(-c3ccc(Cl)cc3)cs2)cc1`, 97.9% (inactive). Under `O=C1CCCN1C1CCN(Cc2cc3ccccc3[nH]c2=O)c2ccccc21` (stereo not given) stands 68.7% (inactive). For `C=C1CC[C@@H]2[C@](C)(COC(C)=O)[C@H](OC(C)=O)CC[C@@]2(C)[C@@H]1CC(Nc1ccc(S(=O)(=O)Nc2cc(C)on2)cc1)C1=CCOC1=O` (stereo not given in full) the value was -7.86% (active); for `O=C(Nc1cccc(-n2cc(-c3ccncc3)c(-c3ccc(O)c(Cl)c3)n2)c1)Nc1ccc(Cl)c(C(F)(F)F)c1`, -20.6% (active). Take `CC(=O)c1nc2ccccc2n1CCn1cc(CC(N)C(=O)O)c2ccccc21` (stereo not given): the growth was 83.9% (inactive). For `COc1ccc(-c2c(N)noc2-c2cc(OC)c3c(c2)OCCO3)cc1` the value was 10.3% (inactive). For `CCOC(Cc1c(N)[nH]c(=S)[nH]c1=O)OCC` the value was 88% (inactive); for `C[N+]1(CCC[N+]2(C)C[C@@H]3[C@H](C2)[C@@H]2C=C[C@H]3C2)CCOCC1` (stereo not given in full), 108% (inactive); for `CC(C)[O-].CC(C)[O-].CN(CCN(C)Cc1cc(F)cc(F)c1[O-])Cc1cc(F)cc(F)c1[O-].[Ti+4]`, 8.02% (active).

On to `CN(C)c1nc(N)nc(Cn2c(-c3nonc3N)nc3ccccc32)n1`, for which the growth was 90.8% (inactive). Consider `CCCCCCC(C)(O)c1ccccc1` (stereo not given), for which the growth is 106% (inactive). Turning to `CC1(C)OC(=O)C(=Cc2ccccc2Br)C(=O)O1`, the growth was 99.5% (inactive).

For the molecule `COc1ccc(/C=C/C(=O)Nc2cccnc2Nc2ccc(F)cc2)cc1`, the growth is 80.1% (inactive). For the molecule `CC(=O)NC1(C(=O)O)CCCC1`, the growth was 109% (inactive). As to `COc1cccc(/C=C2\COc3ccc(O)c(O)c3C2=O)c1OC`, the growth is -12.8% (active).

In the case of `CO[C@H]1CC(O[C@@H]2/C(C)=C/C[C@@H]3C[C@@H](C[C@]4(CC[C@H](C)[C@@H](C5CCCCC5)O4)O3)OC(=O)[C@@H]3C=C(C)/C(=N/O)[C@H]4OC/C(=C\C=C\[C@@H]2C)[C@]43O)O[C@@H](C)C1O` (stereo not given in full), the growth is -36.7% (active). For `Nc1nc(N)c([N+](=O)[O-])c(=O)[nH]1` the value was 111% (inactive); for `O=C(Nc1ccccc1Cl)c1cnc2ccc(C3CCNCC3)cn12`, 62.5% (inactive).

With `OCc1nnn(-c2ccccc2)c1CO`, the growth is 106% (inactive).

With `S=c1[nH]nc2sc3ccccc3n12`, the growth is 92.7% (inactive). Under `NC(=O)N/N=C/c1ccc(Br)o1` stands 97.9% (inactive); under `COc1ccc(C2CC(c3cccc(Nc4ccnc5cc(Cl)ccc45)c3)=NN2C=O)cc1` (stereo not given), 15.8% (inactive). On to `O=C(CSc1nc2c(n1Nc1ccccc1)-c1ccccc1SC2)Nc1nc(-c2ccc(Cl)cc2)cs1`, for which the growth is 78.4% (inactive). Turning to `O=C1C2C3C=CC(O3)C2C(=O)N1Nc1ccccc1` (stereo not given), the growth is 101% (inactive).

In the case of `CN(CC(=O)Nc1nc2ccccc2[nH]1)S(=O)(=O)c1ccc(Cl)cc1`, the growth was 58.5% (inactive). For `O=C(O)C(=O)O` the value was 138% (inactive). Regarding `O=C(c1ccccc1)c1ccccc1Cl`, the growth was 94.2% (inactive). Under `COc1ncc(-c2ccc3nccc(C#CCN4CCN(S(C)(=O)=O)CC4)c3c2)cc1NS(=O)(=O)c1ccc(F)cc1F` stands -21% (active); under `COc1ccc(-c2cc(C(=O)Nc3nc4cc(C)c(C)cc4s3)nc3cc(-c4ccccc4)nn23)cc1OC`, 98.7% (inactive).

For the molecule `COc1ccc(-c2nnc(COc3ccc(NC(=O)Nc4cc(C(F)(F)F)cc(C(F)(F)F)c4)cc3F)o2)cc1`, the growth was 8.94% (active). Regarding `CN1C(=O)/C(=C/c2nc(-c3cccc(F)c3)n3ccccc23)c2ccccc21`, the growth was 71.6% (inactive).

`C[n+]1ccc(C#N)c2ccccc21`: the growth is 64.5% (inactive). With `O=C1C(=O)c2ccc(Br)cc2-c2cc(Br)ccc21`, the growth was -31.4% (active). For `COc1ccc2[nH]c(-c3ccccc3)cc2c1` the value was 53.7% (inactive); for `COc1cc2c(c(OC)c1OC)-c1ccc(NN(C(=O)c3ccccc3)C(=O)c3ccccc3)c(=O)cc1[C@@H](NC(C)=O)CC2` (tested in a mixture with another compound), 22.8% (inactive); for `CC1=C(C(=O)Nc2ccccc2)C(c2ccc3c(c2)OCCO3)NC(=O)N1` (stereo not given), 101% (inactive).

As for `Cc1c(NCc2nnc3n(Cc4ccccc4)c(=O)c4c5c(sc4n23)CCCC5)c(=O)n(-c2ccccc2)n1C`, the growth was 52.7% (inactive).
